# Measurements as given in PubChem BioAssay (Tox21).
# Active and inactive are the calls of the source. Calls follow the shape of the dose curve; as a rule, active = well fitted curve in the direction sought with a large enough effect in the repeat runs; inconclusive = weak or mixed curves; inactive = flat fitted curve, though single readings scatter.
# Assay: qHTS assay to test for compound auto fluorescence at 590 nm (red) in HepG2 cell free culture (AID 720684)
# Settings: cell-free medium autofluorescence, red 540/590 nm; series mostly up to 91.3 µM; fluorescence, % of Rose Bengal: at the top concentration
# Excerpt: U.S. Tox21 Program National Center for Advancing Translational Sciences [NCATS] NIH Chemical Genomics Center [NCGC] U.S. Environmental Protection Agency [EPA] National Institutes of Environmental Health Sciences [NIEHS] National Toxicology Program [NTP] U.S. Food and Drug Administration [FDA] Tox21 Assay Overview: Compound auto fluorescence often interferes with screening of the compound library against various biological targets and signaling pathways. Some of these compounds may have fluorophoric properties. Such properties may interfere with the assay outputs resulting in false positives and/or negatives. To decrease such complications and ensure the compound activities are relevant in terms of biological response, the Tox21 10K compound library was screened for auto fluorescence. From the fluorophores used as reporter signals in our screening assays, the auto fluorescence equivalencies of compounds against three fluorophores have been evaluated: Triamterene, Fluorescein and Rose Bengal sodium for blue, green and red fluorescence, respectively. The fluorescence intensities were measured using Excitation/Emission wavelengths at 405/460nm, 485/535nm and 540/590nm for blue, green and red labels, respectively. This assay includes the red fluorescence data.
# Tox21 Assay Protocol Summary: 5 uL of culture medium (MEM containing 10% FBS) per well was dispensed into black wall/clear bottom 1536-well plates using a Multidrop Combi Dispenser (ThermoFisher Scientific, Waltham, MA). After 23 nL compound or DMSO vehicle was transferred into assay plate by a pintool work station (Kalypsys, San Diego, CA), fluorescence intensities in the assay plates were measured by an Envision (PerkinElmer, Shelton, CT) plate reader using three labels for measuring blue, green and red fluorescence at […] 460, 535 and 590nm respectively.
# % is scaled to controls: 0 for no effect and ±100 for the full control effect.
row,Compound,"fluorescence, % of Rose Bengal"
1,CC(=O)c1c(C)cc(C(C)(C)C)cc1C,-0.0276% (inactive)
2,COCc1nnc(-c2ccc[n+]([O-])c2)n1-c1c(Cl)c(Cl)cc2[nH]c(=O)c(=O)[nH]c12,0.377% (inactive)
3,CN(C)CCC[C@@]1(c2ccc(F)cc2)OCc2cc(C#N)ccc21,0.395% [at 46 µM] (inactive)
4,C=C(C)C(=O)OCCOC1CC2CC1C1C=CCC21 (stereo not given),-0.024% [at 95.7 µM] (inactive)
5,CCCCN1C(=O)c2ccccc2C1=O,0.0746% [at 95.7 µM] (inactive)
6,Cc1nnc(C(=O)NC(C)(C)c2nc(C(=O)NCc3ccc(F)cc3)c(O)c(=O)n2C)o1,-0.0863% [at 46 µM] (inactive)
7,CC(C)(O)c1ccc(C(C)(C)O)cc1,-0.0039% (inactive)
8,CN(C)CCc1c[nH]c2ccc(CS(=O)(=O)N3CCCC3)cc12,-0.205% [at 46 µM] (inactive)
9,C[C@@H](CN1CC(=O)NC(=O)C1)N1CC(=O)NC(=O)C1,-0.0257% [at 46 µM] (inactive)
10,CC[C@@]1(c2ccccc2)NC(=O)N(C)C1=O,0.587% [at 46 µM] (inactive)
11,Cc1cccc(N)n1,0.252% [at 95.7 µM] (inactive)
12,CC(O)CCCCn1c(=O)c2c(ncn2C)n(C)c1=O (stereo not given),0.0355% [at 46 µM] (inactive)
13,O=C(O)Cc1ccccc1Oc1ccc(Cl)cc1Cl,-0.261% [at 46 µM] (inactive)
14,CC(C)=CCC/C(C)=C\C#N,0.0266% (inactive)
15,CCO[Si](CC(C)C)(OCC)OCC,-0.0067% (inactive)
16,C[n+]1ccccc1/C=N/O,-0.356% [at 18.6 µM] (inactive)
17,Cc1cc(C)c(C)c(C)c1,0.175% (inactive)
18,CCCCCCCCCCCCCCCC/C=C/C1CC(=O)OC1=O (stereo not given),0.043% [at 46 µM] (inactive)
19,CNC(C)=O,-0.0219% (inactive)
20,O=c1c(O)c(O)c1=O,0.035% (inactive)

row,Compound,"fluorescence, % of Rose Bengal"
1,NS(=O)(=O)c1cc2c(cc1C(F)(F)F)NCNS2(=O)=O,-0.188% [at 18.6 µM] (inactive)
2,Cc1ccc(OC(=O)CC(C)C)cc1,0.0432% (inactive)
3,C=CC(=O)CC,0.0465% [at 95.7 µM] (inactive)
4,CCO/C=C1\N=C(c2ccccc2)OC1=O,0.0563% (inactive)
5,CC(C)(C)OC=O,-0.268% [at 95.7 µM] (inactive)
6,NNC(=O)OCc1ccccc1,0.011% (inactive)
7,CCCCS,-0.198% [at 95.7 µM] (inactive)
8,O=P(O)(O)C(O)(Cc1cccnc1)P(=O)(O)O,-0.0649% [at 46 µM] (inactive)
9,CC(C)(Sc1cc(C(C)(C)C)c(O)c(C(C)(C)C)c1)Sc1cc(C(C)(C)C)c(O)c(C(C)(C)C)c1,-0.645% [at 18.6 µM] (inactive)
10,Clc1cc(Cl)c(Cl)c(Cl)c1Cl,-0.0252% (inactive)
11,Nc1nc(Cl)cc(Cl)n1,-0.0611% (inactive)
12,COc1cc(OC)cc(OC)c1,0.624% [at 46 µM] (inactive)
13,COC(=O)C(c1ccccc1Cl)N1CCc2sccc2C1 (stereo not given),-0.108% [at 46 µM] (inactive)
14,O=C1Nc2ccccc2C1=O,-0.0541% (inactive)
15,Cc1ccc(N)nc1,-0.0824% (inactive)
16,CC(O)C(CO)C(C)O (stereo not given),0.0095% [at 95.7 µM] (inactive)
17,CCNC(=O)C(C)OC(=O)Nc1ccccc1 (stereo not given),0.0681% (inactive)
18,CC(C)(C)c1ccc(N)cc1,0% (inactive)
19,O=CN1CCCCC1,0.0695% (inactive)
20,CCCC(=O)C(CC)Sc1ccoc1C (stereo not given),0.0395% (inactive)
